We go through 38 molecules from PubChem BioAssay (NCI).

This is part of a sample that, as a whole, favours compounds with a hit. Of some 83,000 tested, about 20% had one in any assay.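 The test compound was applied at a single concentration to cells in 96-well plates for 48 hours, and percent growth was recorded.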 Calls of active or inactive are those of the source. The calls were made as follows: active = growth percent below 10; inactive = the rest.

The test deals with NCI-H322M lung. The experiment in a line: NCI-60 one-dose screen, 48 h (100 = growth as untreated, 0 = no growth, -100 = all killed). The following applies: 10 µM unless noted.
As to `O=C(/C=C/c1ccc(Cl)cc1)c1ccc(NC(=O)N2CCN(c3cc4c(cc3F)c(=O)c(C(=O)O)cn4C3CC3)CC2)cc1`, the growth was 103% (inactive).
For the molecule `O=C(/C=C(/C=C/c1csc2ccccc12)OB(F)F)/C=C/c1csc2ccccc12`, the growth was 96.9% (inactive).
Under `CN1CCN(C(=O)[C@]23CCC(C)(C)C[C@H]2C2=CC[C@@H]4[C@@]5(C)C/C(=C/c6cccnc6)C(=O)C(C)(C)[C@@H]5CC[C@@]4(C)[C@]2(C)CC3)CC1` stands 96.3% (inactive); under `CC1=CCC(OC(=O)C(C)(O)CCC(O)(C(=O)OC2(C)C=CC(O)(C(C)C)CC2)C(C)C)(C(C)C)CC1` (stereo not drawn), 99.1% (inactive); under `NC1=NN=C(N)C1=Cc1cc2ccccc2n2nnnc12`, 105% (inactive).
Under `COc1ccc(NC(N)=NCCCOc2ccc(F)cc2)cc1` stands 88.1% (inactive).
Under `O=C1c2ccc3c4c(ccc(c24)C(=O)N1CCCNCc1ccccc1)C(=O)N(CCCNCc1ccccc1)C3=O` stands -37.8% (active); under `O=C(NCCNc1nccc(-c2c(-c3cccc(F)c3)nc3sccn23)n1)c1ccc(Cl)cc1`, 66.3% (inactive).
Take `C=C1C(=O)O[C@H]2[C@H]1CC/C(COC(=O)NCCc1c[nH]c3ccc(OC)cc13)=C\CC[C@@]1(C)O[C@@H]21`: the growth is 87.2% (inactive).
Under `COc1cc(CC(=O)c2ccc(O)c(OC)c2)ccc1O` stands 89.6% (inactive); under `CCN(CC)c1ccc(/C=N/NC(=O)CSc2nc3ccccc3c(=O)n2CCc2ccc(S(N)(=O)=O)cc2)c(O)c1`, 29.4% (inactive).
Under `Cc1ccc(-n2c3c(c(-c4ccccc4)c2-c2ccccc2)C2=NCCN2C=N3)cc1` stands 96.6% (inactive); under `CN1CCN(C(=O)[C@]23CCC(C)(C)C[C@H]2C2=CC[C@@H]4[C@@]5(C)C/C(=C/c6ccncc6)C(=O)C(C)(C)[C@@H]5CC[C@@]4(C)[C@]2(C)CC3)CC1`, 87.6% (inactive); under `C=C(C)[C@@H]1CC[C@]2(C(=O)N3CCN(C)CC3)CC[C@]3(C)[C@H](CC[C@@H]4[C@@]5(C)C/C(=C/c6cccnc6)C(=O)C(C)(C)[C@@H]5CC[C@]43C)[C@@H]12`, 107% (inactive).
As to `N/C(=N\C(N)=N\c1nc2ccccc2s1)c1cccc(Cl)c1`, the growth is 97.7% (inactive).
In the case of `CCOC(=O)Nc1ccc(-c2ccc3c(c2)NC(=O)/C3=C\c2ccc[nH]2)cc1` it was 63.1% (inactive); in that of `CCNC(=O)Oc1ccc(/C(=C(\C)c2ccccc2)c2ccc(OCCN(CC)CC)cc2)cc1`, 99% (inactive); in that of `CCOC(=O)/C(C#N)=C1/NNC(=Nc2cccnc2)S1`, 105% (inactive).
Turning to `COc1cccc(-c2nc3occn3c2-c2ccnc(NCCCNS(=O)(=O)c3ccc(C(F)(F)F)cc3)n2)c1`, the growth was 99.4% (inactive).
In the case of `CC(=O)Nc1ccc(-n2cnc3cc(-c4ccc(OCCN5CCCCC5)cc4)ccc32)cc1` it was 104% (inactive); in that of `Cn1ccnc1C(=O)/C=C/c1ccc(CC(=O)Nc2ccc(Cl)cc2)cc1`, 6.08% (active).
In the case of `C=CCN1C(=O)/C(=C/C(=O)OC)S/C1=N\NC(=O)c1cc2ccc1/C=C\c1ccc(cc1)/C=C\2` it was 97.1% (inactive).
Consider `COc1ccc(/C=C(\C#N)n2nc3cccc(F)c3n2)cc1`, for which the growth is 98.6% (inactive).
In the case of `N/C(=N\C(N)=N\c1nc2ccccc2s1)c1cnccn1` it was 25.1% (inactive); in that of `Cc1c(C(=O)NCCC(=O)NO)sc2ncnc(Nc3ccc(NC(=O)Nc4cccc(C(F)(F)F)c4)cc3)c12`, 104% (inactive); in that of `O=C(Nc1ccc(-c2ccc3c(c2)NC(=O)/C3=C\c2ccc[nH]2)cc1)NC1CC1`, 80.2% (inactive).
Consider `S=c1cc(S)c2cc(Br)ccc2[nH]1`, for which the growth was 91.1% (inactive).
As to `CCCCOc1ccc(/C=N/Nc2cc(C)nc3ccc(Br)cc23)cc1`, the growth is 76.9% (inactive).
As to `N/C(=N\C(N)=N\c1nc2ccccc2s1)c1ccnc(Br)c1`, the growth is 97.4% (inactive).
As to `COc1cc(NC(C)CCCNC(=O)CCC(=O)NCCCNCCCCCCCCNCCCNC(=O)CCC(=O)NCCCC(C)Nc2cc(OC)cc3cccnc23)c2ncccc2c1` (stereo not drawn), the growth is 32.9% (inactive).
Under `COc1cc2nc(-c3ccc(C(F)(F)F)cc3)cc(OCCCN3CCOCC3)c2cc1OC` stands 57.2% (inactive); under `O=C(Cn1c[n+](CC(=O)c2ccc(-c3ccccc3)cc2)c2ccccc21)Nc1cccc2cccnc12`, 77.2% (inactive); under `CC(Oc1ccc(C(=O)O)cc1C(F)(F)F)c1ccc(Oc2ccccc2)cn1` (stereo not drawn), 99.5% (inactive).
With `O=C(Nc1ccc(F)cc1)Nc1ccc(NC(=O)c2cc(Cl)nc3ccccc23)cc1`, the growth is 59.6% (inactive).
Take `O=C(CCN1CCCC1)Nc1ccc2c(Nc3ccc(F)cc3)c3ccccc3nc2c1`: the growth is -14.6% (active).
In the case of `CC(Sc1nc2ccccc2c(=O)n1CCc1ccc(S(N)(=O)=O)cc1)C(=O)Nc1ccc(Cl)cc1` (stereo not drawn) it was 73.4% (inactive); in that of `O=C(N/N=C/c1cc2ccccc2n2nnnc12)Nc1ccccc1`, 105% (inactive).
Under `CC1(C)CC(=O)C2=C(C1)N(c1ccc(F)cc1F)C(N)=C(C#N)C2c1cc(Br)ccc1F` (stereo not drawn) stands 95.4% (inactive).
